The source of these data is PubChem BioAssay (NCI).

The panel holds about 83,000 compounds, 20% with a hit somewhere; the sample as a whole holds those more often.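 Testing used 96-well plates and a 48-hour single-concentration exposure. Example: -40 means 40% of the starting cells died.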 Activity calls are given as the source filed them. How the source made its calls: active means growth percent below 10; inactive means the rest.

The subject of one test is HOP-62 NSCLC. Put plainly: NCI-60 one-dose screen, 48 h (100 = growth as untreated, 0 = no growth, -100 = all killed). The following applies: 10 µM unless noted.
Consider `COc1cc(/C=C2\COc3ccc(-c4ccccc4)cc3C2=O)cc(OC)c1`, for which the growth was 113% (inactive).

In the case of `Cc1c(C(=O)NCCC(=O)NO)sc2ncnc(Nc3ccc(NC(=O)Nc4cccc(C(F)(F)F)c4)cc3)c12`, the growth was 102% (inactive).

For the compound `Cc1cc(C)c(S(=O)(=O)Oc2ccccc2[N+](=O)[O-])c(C)c1`, the growth was 39.8% (inactive).

With `CCCC/C=N/NC(=S)NCc1ccccc1`, the growth is 82.1% (inactive).

Consider `O=C(Nc1ccc(-c2ccc3c(c2)NC(=O)/C3=C\c2ccc[nH]2)cc1)NC1CC1`, for which the growth is 113% (inactive).

For `NCCCCCCNc1cc(-c2cccc(OC(F)(F)F)c2)nc2ccc(N3CCCC3)cc12`, the growth is -33.3% (active).

For the next test, the system named is NCI-H460 lung. The test is described as above. The settings on record: 10 µM unless noted.
`O=S(=O)(Nc1ccc(-n2cnc3cc(-c4ccc(O)cc4)ccc32)cc1)c1ccccc1`: the growth is 95.1% (inactive).

Turning to `O=S(=O)(NCCNc1nccc(-c2c(-c3cccc(O)c3)nc3occn23)n1)c1ccc(Cl)cc1`, the growth is 102% (inactive).

With `COc1cc(C2=NN(C(C)=O)C(c3cc(OC)c(OC)c(OC)c3)C2)ccc1O` (centres undefined), the growth was -6.58% (active).

Turning to `N/C(=N\C(N)=N\c1nc2ccccc2s1)c1cccc(Cl)c1`, the growth was 51.7% (inactive).

In the case of `C=C(C)[C@@H]1CC[C@]2(C(=O)N3CCN(C)CC3)CC[C@]3(C)[C@H](CC[C@@H]4[C@@]5(C)CC[C@H](OCCC#N)C(C)(C)[C@@H]5CC[C@]43C)[C@@H]12`, the growth was 98.7% (inactive).

In the case of `O=C(/C=C(O)/C=C/c1ccc(SC(F)(F)F)cc1)/C=C/c1ccc(SC(F)(F)F)cc1`, the growth is 91.1% (inactive).

In the case of `COc1cc(/C(C)=C(\c2ccc(Cl)cc2)c2ccc(OCCN(C)C)cc2)ccc1F`, the growth is 7.61% (active).

`COc1cc2oc(-c3cccc(C(=O)Nc4ccc(Cl)cc4)c3)cc(=O)c2c(O)c1OC`: the growth was 20.5% (inactive).

On to `COc1ccc2nc(-c3ccc(-c4noc(-c5cc(OC)c(OC)c(OC)c5)n4)cc3)[nH]c2c1`, for which the growth is 56.3% (inactive).

Regarding `COC1=CC(=O)c2ccccc2C1=O`, the growth was 106% (inactive).

As for `CC(=O)Nc1cccc(-c2ccc3c(c2)NC(=O)/C3=C\c2ccc[nH]2)c1`, the growth is 21.6% (inactive).

As for `COc1c(Cl)c2c(c(OC)c1OC)-c1ccc(SC)c(=O)cc1[C@@H](NC(=O)OCC(F)(F)F)CC2`, the growth was 2.44% (active).

In the case of `COc1cc(/C=N/NC(=O)c2cnn3c2NC(c2ccccc2)C3)ccc1Oc1ccccc1` (centres undefined), the growth was 7.15% (active).

On to `COc1cc(C(=O)Nc2cc3c(cc2Oc2cc(C)cc(C)c2)C(=O)N(C)[C@@H](CC(=O)N(C)O)C(=O)N3)c(Br)c(OC)c1OC`, for which the growth is -14.7% (active).

For `COc1cc2cc(CN3CCN(c4nccc(-c5ccc6ccccc6c5)n4)CC3)c(=O)[nH]c2cc1OC`, the growth was -35.9% (active).

`N#C/C(=C\c1c(-c2ccccc2)[nH]c2ccccc12)C(=O)c1ccc(Cl)cc1`: the growth was 18.2% (inactive).

With `NS(=O)(=O)c1ccc(CCn2c(SCC(=O)c3ccc(Cl)cc3)nc3ccccc3c2=O)cc1`, the growth was 105% (inactive).

Consider `CC(C)(C)c1ccc(NS(=O)(=O)c2ccc3nc(NC(=O)c4cnccn4)[nH]c3c2)cc1`, for which the growth is 6.16% (active).

On to `CCCCCN1C=C/C(=C\C(=O)N(C)c2ccc(OC(F)(F)F)cc2)c2ccccc21`, for which the growth was 101% (inactive).

Regarding `CCc1c2c(nc3ccc(OCc4ccc(B(O)O)cc4)cc13)-c1cc3c(c(=O)n1C2)COC(=O)[C@]3(O)CC`, the growth was 2.12% (active).

For `COc1cccc(C(=O)NNc2nc(Cl)nc(N3CCN(C(c4ccccc4)c4ccccc4)CC3)n2)c1`, the growth was 102% (inactive).

Consider `COc1cccc(/C=N/NC(=O)c2cnn3c2NC(c2ccccc2)C3)c1Oc1ccccc1` (centres undefined), for which the growth was 88% (inactive).

As for `COc1ccc(/C=C/C(=O)Nc2cc(/C=C\c3cc(OC)c(OC)c(OC)c3)cc(OC)c2OC)cc1OC`, the growth is 17.5% (inactive).

For the compound `COc1cc2oc(-c3cccc(C(=O)Nc4ccc5c(c4)OCO5)c3)cc(=O)c2c(O)c1OC`, the growth was 54.3% (inactive).

Consider `Nc1c(S(=O)(=O)O)cc2c3c(cccc13)C(=O)OC2=O`, for which the growth was 105% (inactive).

With `O=C1Nc2ccccc2/C1=C\c1c(-c2ccccc2)nc2ccccn12`, the growth was 24.3% (inactive).

Turning to `COc1ccc(-c2[nH][nH]c(=O)c2-c2nc3ccccc3s2)cc1`, the growth is 105% (inactive).

As for `Cc1ccc(-c2csc(NC(=O)CSc3nc(-c4ccccc4)cc(=O)[nH]3)n2)cc1`, the growth was 101% (inactive).

Turning to `Oc1cccc(CCc2ccc(Oc3cc(CCc4cccc(O)c4)cc(O)c3O)cc2)c1`, the growth was 66.4% (inactive).

As for `CCOc1cccc(-c2nc(N)nc(Nc3ccccc3SSc3ccccc3Nc3nc(N)nc(-c4cccc(OCC)c4)n3)n2)c1`, the growth is 35.6% (inactive).

Turning to `Nc1n[nH]c2cccc(C#Cc3cccc(C(=O)Nc4cccc(C(F)(F)F)c4)c3)c12`, the growth was 74.7% (inactive).

For `O=C(Nc1ccc(Cl)cc1)c1cc(NCc2cc(O)ccc2O)ccc1O`, the growth is 98.7% (inactive).

Regarding `COc1cc(/C=C2\COc3ccc(-c4ccccc4)cc3C2=O)cc(OC)c1`, the growth is 66.7% (inactive).

Turning to `Cc1c(C(=O)NCCC(=O)NO)sc2ncnc(Nc3ccc(NC(=O)Nc4cccc(C(F)(F)F)c4)cc3)c12`, the growth is 99.4% (inactive).

Take `Cc1cc(C)c(S(=O)(=O)Oc2ccccc2[N+](=O)[O-])c(C)c1`: the growth is 8.64% (active).

On to `CCCC/C=N/NC(=S)NCc1ccccc1`, for which the growth is 101% (inactive).

On to `O=C(Nc1ccc(-c2ccc3c(c2)NC(=O)/C3=C\c2ccc[nH]2)cc1)NC1CC1`, for which the growth is 59.8% (inactive).

As to `NCCCCCCNc1cc(-c2cccc(OC(F)(F)F)c2)nc2ccc(N3CCCC3)cc12`, the growth was -91.8% (active).
